From PubChem BioAssay
An excerpt weighted towards active compounds, which were near 3.8% of everything screened.
ADAM17 inh: ADAM17 inhibitors, primary screen, biochemical, QFRET; Disintegrin and metalloproteinase domain-containing protein 17 (Homo sapiens), P78536; recombinant ADAM17, EDANS/DABCYL FRET peptide cleavage; inhibition, % at 6.95 µM; 370,000 tested, 0.83% active; AID 720648, 2013;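 active = inhibition above the mean of compounds lying between control limits plus 3 SD, set per campaign, cut at about 8.5% in these data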
ADAM10 inh: human ADAM10 inhibitors, primary screen, biochemical, QFRET, HTS. Disintegrin and metalloproteinase domain-containing protein 10 (Homo sapiens), O14672. recombinant ADAM10, EDANS/DABCYL FRET peptide cleavage, 3 h. inhibition, % at 7 µM. 370,000 tested, 0.62% active. AID 720582, 2013;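 active = inhibition above a per-campaign cutoff equal to the mean of compounds falling between control-based bounds plus 3 SD, cut at about 20% in these data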
rRNA inh HTS: reduced GFP signal of wild-type E. coli, primary screen, bacterial rRNA inhibitor project, GFP/RFP fluorescence, OD600, single point; GFP signal change (wild-type ribosome), % (test concentration not listed); E. coli WT GFP vs humanized-ribosome RFP mutants, 24 h; stronger effect = lower value; DMSO median 0, no signal -100; 350,000 tested, 1.6% active;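 active = significant combined selectivity score with lowered wild-type GFP, culture density cut under 30%, mutant RFP and density less affected; inactive = any of these conditions unmet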
proKLK7 act: proKLK7 zymogen activators, primary screen, biochemical, fluorescence intensity. 370,000 tested, 0.9% active. activation, % at 7 µM. Kallikrein-7 (Homo sapiens), P49862. purified proKLK7, EDANS-DABCYL substrate fluorescence; 100% is mature enzyme control, 0% vehicle. AID 652039, 2013;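 active = activation above the mean of all tested compounds plus 3 SD, computed per campaign excluding outliers beyond control limits, cut at about 13% in these data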
Target sequence (P49862 whole entry, looked up): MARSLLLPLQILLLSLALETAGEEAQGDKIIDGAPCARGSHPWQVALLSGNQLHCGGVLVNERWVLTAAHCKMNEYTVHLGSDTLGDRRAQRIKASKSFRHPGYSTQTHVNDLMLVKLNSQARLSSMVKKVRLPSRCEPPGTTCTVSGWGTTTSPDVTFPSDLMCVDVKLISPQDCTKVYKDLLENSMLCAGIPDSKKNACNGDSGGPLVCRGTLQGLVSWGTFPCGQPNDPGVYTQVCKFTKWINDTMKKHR
FGF22 binding: binders of human FGF22 protein, primary screen, FGF22 synaptogenesis inhibitor project, biophysical, thermal shift, single point; Fibroblast growth factor 22 (Homo sapiens), Q9HCT0; recombinant FGF22 thermal shift, SYPRO orange fluorescence; percent of sucrose octasulfate shift, DMSO zero; activity (Tm shift, normalised), % at 9.99 µM; 340,000 tested, 1.5% active;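 active = mean Tm shift, scaled 0 neutral to 100 positive control, at about 1.3% or above, every replicate too, limit read from the data; inconclusive = no clear call, values can overlap the other calls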
Target sequence (Q9HCT0 whole entry, looked up): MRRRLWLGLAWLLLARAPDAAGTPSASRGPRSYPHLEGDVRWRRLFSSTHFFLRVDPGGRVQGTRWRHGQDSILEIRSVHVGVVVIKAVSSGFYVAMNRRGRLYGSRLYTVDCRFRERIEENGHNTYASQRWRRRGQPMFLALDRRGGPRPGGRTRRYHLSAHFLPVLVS
AID977621: growth inhibition of wild-type GFP E. coli, dose response, H69 mutant RFP, cherry-pick | shares compounds with rRNA inh HTS | activity change, negative = inhibition at 50 µM | E. coli wild-type GFP strain growth, fluorescence, 24 h | AID 977621, 2014 | 1,900 tested, under 10 active;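 active = Wild-type ribosome reporter drop at least double the humanized mutant ribosome reporter drop, growth loss under a set limit; inconclusive = no clear call, values can overlap the other calls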;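 also: wild-type GFP and H69 mutant RFP strains grown together 50/50 in each well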
AID977628: E. coli growth inhibition, wild-type GFP versus h24 humanized RFP strain, dose response, h24 mutant RFP vs wild-type GFP, cherry-pick | shares compounds with rRNA inh HTS | E. coli WT GFP strain growth, fluorescence, 24 h | activity change, negative = inhibition at 50 µM | 1,900 tested, under 10 active | AID 977628, 2014;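 active = compound lowering the normal-ribosome reporter at least twice as much as the humanized-ribosome reporter, growth loss under a set limit; inconclusive = no clear call, values can overlap the other calls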;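 also: wild-type GFP and h24 humanized RFP strains co-cultured 1 to 1 per well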
Large screens that a line does not name were inactive (follow-up assays come after a bar, where shown).

CCC(=O)c1cc2c(C)cc(=O)oc2c(C)c1OC	none (no result: rRNA inh HTS, FGF22 binding)
O=C(Nc1ccc(O)c2c(=O)cc(-c3ccccc3Cl)oc12)c1cccc(Cl)c1	none
O=C(NCc1ccccc1)c1cc(S(=O)(=O)N2CCCCC2)ccc1N1CCOCC1	rRNA inh HTS -17.8 | AID977621 inactive | AID977628 inactive
CN(C)CC(=O)N[C@@H]1CC[C@@H](CCNC(=O)Nc2ccc(Cl)cc2)O[C@H]1CO	rRNA inh HTS -27.6 (no result: ADAM17 inh, ADAM10 inh, proKLK7 act) | AID977628 inconclusive
COc1cc(C2CC(=O)Oc3cc(C)cc(C)c32)cc(OC)c1OC (centres undefined)	rRNA inh HTS -21.6 | AID977628 inactive
C[C@@H]1CN([C@@H](C)CO)S(=O)(=O)c2ccc(C#Cc3ccccn3)cc2O[C@H]1CN(C)C(=O)C1CC1	none (no result: ADAM17 inh, ADAM10 inh, proKLK7 act)
Cc1ccc(S(=O)(=O)c2c(N)n(CCC(C)C)c3nc4ccccc4nc23)cc1	none (no result: rRNA inh HTS, FGF22 binding)
Cc1cccc(-c2noc(-c3ccccc3C(=O)NCc3ccco3)n2)c1	rRNA inh HTS -33.3 | AID977621 inactive | AID977628 inactive
Cc1cccc(S(=O)(=O)N(C)C[C@H]2OCc3ccccc3-c3ccccc3C(=O)N([C@@H](C)CO)C[C@H]2C)c1	none (no result: ADAM17 inh, ADAM10 inh, proKLK7 act, FGF22 binding)
COc1ccc(S(=O)(=O)N(C)C[C@@H]2Oc3c(NS(=O)(=O)c4ccc(Cl)cc4)cccc3C(=O)N([C@@H](C)CO)C[C@H]2C)cc1	none (no result: ADAM17 inh, ADAM10 inh, proKLK7 act)
CCCN1C(=O)C(O)(c2c(C)[nH]c3ccccc23)c2ccccc21 (centres undefined)	rRNA inh HTS -18.3 | AID977621 inactive | AID977628 inactive
COc1ccc(C2c3c(ncn(CCCO)c3=N)Oc3ccc4ccccc4c32)cc1OC (centres undefined)	none
CC(C)c1cc(C(N)=O)c(NC(=O)C2CCC2)s1	rRNA inh HTS -23.6 | AID977621 inconclusive
COC(=O)C[C@@H]1CC[C@@H]2[C@H](COc3ccc(NC(=O)NCc4ccccc4)cc3C(=O)N2C)O1	none (no result: ADAM17 inh, ADAM10 inh, proKLK7 act, FGF22 binding)
O=C(CN1CCOCC1)N1CCCCN2[C@H](CO)[C@H](c3ccc(C#Cc4ccccc4)cc3)[C@@H]2C1	none (no result: ADAM17 inh, ADAM10 inh, proKLK7 act)
N#CC1CN(Cc2ccccc2)CN(Cc2ccccc2)C1	rRNA inh HTS -26.9 | AID977628 inconclusive
COc1ccc(-c2nc3c(C)cc(Br)cn3c2Cc2ccc(C)cc2)cc1OC	rRNA inh HTS -6.1 | AID977628 inconclusive
NC(=O)c1ccsc1NC(=O)COC(=O)Cc1ccc(F)cc1	rRNA inh HTS -19.5 (no result: FGF22 binding) | AID977621 inconclusive | AID977628 inactive
O=C(Nc1ccc(Cl)c(S(=O)(=O)N2CCOCC2)c1)c1n[nH]c(=O)c2ccccc12	none
COc1cccc(-c2ccc(SCc3ccccn3)nn2)c1	rRNA inh HTS -22.6 | AID977628 inconclusive
Cc1cc(C(=O)Nc2ccc(Cl)cc2)c(C)n1Cc1cccs1	rRNA inh HTS -29.8 | AID977621 inactive | AID977628 inactive
Cc1ccccc1SCC(=O)OCC(=O)Nc1sccc1C(N)=O	rRNA inh HTS -29.4 | AID977621 inactive | AID977628 inactive
C[C@@H]1CN([C@@H](C)CO)S(=O)(=O)c2ccc(C3=CCCC3)cc2O[C@@H]1CN(C)S(=O)(=O)c1cn(C)cn1	none (no result: ADAM17 inh, ADAM10 inh, proKLK7 act)
Cc1coc2c1c(C)cc1oc(=O)c(CC(=O)NCC(=O)NCC(=O)O)c(C)c12	none
CCn1c(COc2cccc(OC)c2)nnc1SCC(=O)Nc1cc(OC)ccc1OC	rRNA inh HTS -22.6 (no result: FGF22 binding) | AID977621 inactive | AID977628 inactive
